Measurements: PubChem BioAssay (NCI)
The panel holds about 83,000 compounds, 20% with a hit somewhere; the sample as a whole holds those more often.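 Interpretation: 100, growth as untreated; towards 0, rising growth inhibition; 0, no net growth; 0 to -100, cell death. Compounds scoring below 10 were considered active.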 Values without a mark were called inactive. Calls of active or inactive are those of the source.

Key:
Assay in all cases: NCI-60 one-dose screen, 48 h (100 = growth as untreated, 0 = no growth, -100 = all killed)
Conditions in all cases: 10 µM unless noted
NCI-H23 lung = test system: NCI-H23 lung
NCI-H226 lung = test system: NCI-H226 lung
NCI-H322M lung = test system: NCI-H322M lung
HOP-62 NSCLC = test system: HOP-62 NSCLC
NCI-H460 lung = test system: NCI-H460 lung
HOP-92 NSCLC = test system: HOP-92 NSCLC
NCI-H522 lung = test system: NCI-H522 lung
A549/ATCC NSCLC = test system: A549/ATCC NSCLC
786-0 renal = test system: 786-0 renal
COLO 205 colon = test system: COLO 205 colon
DU-145 prostate = test system: DU-145 prostate
K-562 leukemia = test system: K-562 leukemia
MALME-3M melanoma = test system: MALME-3M melanoma
MDA-MB-231 breast = test system: MDA-MB-231 breast
RXF 393 renal = test system: RXF 393 renal
SF-268 CNS = test system: SF-268 CNS
SF-295 CNS = test system: SF-295 CNS
SF-539 CNS = test system: SF-539 CNS
UACC-257 melanoma = test system: UACC-257 melanoma
M14 melanoma = test system: M14 melanoma

SMILES | growth (NCI-H23 lung) | growth (NCI-H226 lung) | growth (NCI-H322M lung) | growth (HOP-62 NSCLC) | growth (NCI-H460 lung) | growth (HOP-92 NSCLC) | growth (NCI-H522 lung) | growth (A549/ATCC NSCLC) | growth (786-0 renal) | growth (COLO 205 colon) | growth (DU-145 prostate) | growth (K-562 leukemia) | growth (MALME-3M melanoma) | growth (MDA-MB-231 breast) | growth (RXF 393 renal) | growth (SF-268 CNS) | growth (SF-295 CNS) | growth (SF-539 CNS) | growth (UACC-257 melanoma) | growth (M14 melanoma)
C#Cc1cccc(NC(=O)C2CCCCN2C(=O)CCl)c1 (stereo not given) | -76.1% [8.25 µM] (active) | -53.4% [8.25 µM] (active) | 65.1% [8.25 µM] | 26.6% [8.25 µM] | 10.9% [8.25 µM] | -54.2% [8.25 µM] (active) | -57% [8.25 µM] (active) | 36.5% [8.25 µM] | -72.9% [8.25 µM] (active) | -52.5% [8.25 µM] (active) | -33.8% [8.25 µM] (active) | 2.41% [8.25 µM] (active) | -86.7% [8.25 µM] (active) | -62% [8.25 µM] (active) | -87.8% [8.25 µM] (active) | -53.2% [8.25 µM] (active) | 52.4% [8.25 µM] | -91.1% [8.25 µM] (active) | -0.384% [8.25 µM] (active) | -41.9% [8.25 µM] (active)
Cc1ccc(S(=O)(=O)N2CCCN(c3nc(-c4ccccc4)nc4nc(-c5ccccc5)oc34)CC2)cc1 | 100% | 99.5% | 97.3% | 101% | 103% | 110% | 83.6% | 106% | 102% | 124% | 113% | 97.3% | 111% | 96.8% | 128% | 106% | 105% | 96% | 108% | 110%
CCOC(=O)c1[nH]cc2c1CCc1sc(Nc3ccccn3)nc1-2 | 66.7% | 57.2% | 96% | 92.3% | 85.9% | 56.3% | 66.2% | 70.2% | 98.7% | 93.7% | 74.4% | 59.5% | 108% | 82.3% | 86.2% | 89.4% | 86.5% | 101% | 73.8% | 86.3%
O=[N+]([O-])c1c(O)c(Cl)cc(Cl)c1Cl | 98.7% | 94.4% | 101% | 97.9% | 107% | 83.3% | 94.7% | 93.1% | 99.6% | 116% | 113% | 103% | 96.5% | 103% | 104% | 102% | 97.9% | 109% | 108% | 98.1%
COc1ccc2c(c1)oc1c(C)c3c(c(C)c12)C(=O)N(CCOS(C)(=O)=O)C3=O | 94.2% | 106% | 96.7% | 103% | 94% | 113% | 87.7% | 109% | 95.2% | 107% | 106% | 96% | 90.1% | 90.7% | 116% | 92.3% | 103% | 92.2% | 125% | 103%
CC(O)CNC(Cc1ccccc1)c1ccc2c(c1)OCO2 (stereo not given) | 98.5% | 90% | 93.6% | 60.9% | 103% | 67.2% | 71.9% | 84.6% | 83% | 71.4% | 107% | 90.5% | 91% | 99.5% | 110% | 95.9% | 88.8% | 87.4% | 103% | 80.4%
CN(C)c1ccc(CNCCO)cc1 | 107% | 91.9% | 104% | 76.3% | 105% | 75.1% | 43.5% | 76% | 86.1% | 85.7% | 105% | 97.9% | 103% | 110% | 113% | 101% | 103% | 97.5% | 85.4% | 96.7%
C=C1SC(=Nc2ccccc2Cl)N(C(=O)c2sc3ccccc3c2Cl)C1(C)C | 36.7% | 77.1% | 65.9% | 54.8% | 15.1% | 53.6% | 91.6% | 43.7% | 77.8% | -43.8% (active) | 94% | 20.3% | 79.6% | 50.5% | 93.8% | 85.2% | 27% | 54.3% | 98.4% | 86.6%
N#Cc1c(-c2ccccc2)cc(-c2ccccc2)n(CCCCC(=O)NO)c1=O | 25.8% | 9.98% (active) | 92.2% | 21.1% | 73% | 15.7% | 19.3% | 41.7% | 7% (active) | 43.3% | 20.2% | 6.77% (active) | 11.5% | 25.6% | -16.5% (active) | 43% | 1.64% (active) | 24.3% | 35.8% | 19.1%
CN(C)/C(N)=N/N=C(\c1ccccc1)c1ccccn1 | 95.7% | 97.3% | 83.1% | 110% | 101% | 87.2% | 95.5% | 107% | 99.9% | 106% | 97.7% | 96.7% | 93.3% | 88.1% | 98.5% | 92.6% | 106% | 103% | 112% | 93%
Cc1cc(NCCCNc2ccnc3cc(Cl)ccc23)nc(Nc2ccc(C(=O)N3CCCCC3)cc2)n1 | 52.5% | 108% | 17.8% | 73.8% | 9.68% (active) | 83.8% | -11.6% (active) | 20.5% | -29.5% (active) | -32.1% (active) | 36.6% | 0.0536% (active) | -90.5% (active) | -38.7% (active) | -63.9% (active) | 10.2% | -34% (active) | -75.1% (active) | -72.9% (active) | -68.3% (active)
CC(=O)Nc1sc2c(c1-c1nc3ccccc3s1)CNC2 | 24.9% | 26% | 14.5% | 18.6% | 8.68% (active) | 0.851% (active) | -12.5% (active) | 14.1% | 28.4% | 8.21% (active) | 25.6% | 13.2% | 19% | 21.9% | 18% | 40.4% | 13.3% | 28.4% | 27.6% | 21.9%
O=C(/C=C/C12c3ccccc3C(c3ccccc31)C1C(=O)NC(=O)C12)c1ccc(Cl)cc1Cl (stereo not given) | 32.9% | 78.7% | 41.4% | 21% | 8.61% (active) | 37.6% | 9.1% (active) | 37.4% | 19.1% | -8.3% (active) | 23% | 7.41% (active) | 48.2% | 19.3% | -4.59% (active) | 33.3% | 40.8% | 39.4% | 41% | 24.4%
COCCn1cc(-c2nc(-c3cn(CCOC)c4ncccc34)cs2)c2cc(F)ccc21 | 53.5% | 75.4% | 46.9% | 74.4% | 49.7% | 56.9% | 33.3% | 53.7% | 76.6% | 35.5% | 86.1% | 63.7% | 95.3% | 44.9% | 86.5% | 91.6% | 74.7% | 76.1% | 69.5% | 66.6%
